The nature of test [1]: CCTE_Shafer_MEA_acute_per_network_burst_spike_number_std: CCTE's Neural Acute Assay for Standard Deviation of Number of Spikes in a Network Burst, Shafer Lab (AID 2284020).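 Note: fitted for decrease in spike-number SD versus DMSO so actives lower it.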 An outline of the steps: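 Acute MEA exposure, rat cortical neurons, 0.03-40 uM. Per-well % change versus own baseline; DMSO as negative control.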
Test [2] in a line: CCTE_Shafer_MEA_acute_per_network_burst_electrodes_number_mean: CCTE's Neural Acute Assay for Mean Number of Electrodes in a Network Burst, Shafer Lab (AID 2284021).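 Note: curves fitted for decreases only so hits reduce electrodes per burst.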 An outline of the steps:
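Rat primary cortical neurons on 48-well MEAs, DIV 13 or 15, were treated at 0.03-40 uM. Spikes were detected at 8x rms noise and recorded at 37 C. The mean electrodes per network burst in a 40 min exposure recording was expressed as percent change from a 40 min baseline.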

The nature of test [3]: CCTE_Shafer_MEA_acute_network_burst_percentage: CCTE's Neural Acute Assay for Percentage of Network Bursts, Shafer Lab (AID 2284022).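 Note: curves fitted for loss so actives lower network burst percentage.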 An outline of the steps:
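Rat primary cortical neuron networks on 48-well MEA plates, DIV 13 or 15, treated acutely with compound (0.03-40 uM, at least three wells). Percent of spikes within network bursts compared between 40-min recordings before and during exposure at 37 C, expressed as percent change.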

Test [4] can be described thus: CCTE_Shafer_MEA_acute_cross_correlation_area: CCTE's Neural Acute Assay for Area of Cross Correlation, Shafer Lab (AID 2284024).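 Note: curves fitted for loss of cross-correlation area so actives lower synchrony.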 The gist of the method: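 Rat primary cortical neurons on 48-well MEA, DIV 13 or 15; compounds 0.03-40 uM. Baseline and post-exposure 40 min recordings at 37 C; percent change in area under pooled inter-electrode cross-correlation near zero lag, relative to DMSO.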

Test [5] can be described thus: CCTE_Shafer_MEA_acute_cross_correlation_HWHM: CCTE's Neural Acute Assay for Cross Correlation at Half Width at Half Maximum, Shafer Lab (AID 2284026).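 For outcome: spontaneous network firing of rat primary cortical neurons on multiwell microelectrode arrays.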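 Note: hits are a decrease in cross-correlogram half width relative to DMSO.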 The gist of the method: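 Rat primary cortical neurons on 48-well MEA plates; 40-min baseline and 40-min post-exposure recordings at 37 C on DIV 13 or 15, compounds 0.03-40 uM. Spikes detected at 8x rms noise; percent change in cross-correlogram HWHM per well vs baseline.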

Test [6] can be described thus: CCTE_Shafer_MEA_acute_synchrony_index: CCTE's Neural Acute Assay for Synchrony, Shafer Lab (AID 2284027).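 Note: network synchrony index of spontaneous spiking in primary rat cortical neurons on MEAs; fitted for loss of signal so actives lower synchrony relative to DMSO.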 An outline of the steps: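 Plates equilibrated 20 min at 37 C, baseline recorded 40 min, compound (0.03-40 uM) added, then 40 min more recorded. Cells: primary rat cortical neurons, DIV 13 or 15. Per-well synchrony index change analysed in negative direction against DMSO.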

Test [7] in a line: CCTE_Shafer_MEA_dev_per_burst_spike_percent: CCTE's Neural Network Formation Assay for Percent of Spikes in a Burst, Shafer Lab (AID 2284032).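 For AC50: fitted as a decrease in burst spike percentage below DMSO baseline.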 An outline of the steps: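 Value is trapezoidal AUC over recordings on days 5, 7, 9 and 12 of the well-mean fraction of spikes falling in single-electrode bursts; rat cortical cultures exposed continuously from plating, treatment renewed DIV 5 and 9, fitted downward against DMSO.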

Test [8] can be described thus: CCTE_Shafer_MEA_dev_active_electrodes_number: CCTE's Neural Network Formation Assay for Number of Active Electrodes, Shafer Lab (AID 2284040; active = hit-call score of the fitted dose curve at least 0.9, where 1 is the maximum;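 for AC50: potency for loss of active electrodes versus DMSO so lower counts are hits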). An outline of the steps: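 Counts electrodes per well firing at least 5 spikes/min, recorded on days 5, 7, 9 and 12 in rat cortical cultures dosed continuously from plating (treatment refreshed DIV 5, 9). Value is the area under the curve over recordings, fitted downward relative to DMSO.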

Test [9] in a line: CCTE_Shafer_MEA_dev_burst_rate: CCTE's Neural Network Formation Assay for Burst Rate, Shafer Lab (AID 2284042). The gist of the method: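 Exposure ran continuously over 12 days of network development in rat cortical cultures, with compound refreshed during full media changes on DIV 5 and 9. Single-electrode bursts per recording time, well-mean over active electrodes, trapezoidal AUC across days 5–12, fitted downward relative to DMSO.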

Test [10] can be described thus: CCTE_Shafer_MEA_dev_burst_duration_mean: CCTE's Neural Network Formation Assay for Mean Burst Duration, Shafer Lab (AID 2284045). The gist of the method: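 Network-formation assay in primary rat cortical neurons; treatment spans twelve days of development. Mean burst duration per well is integrated by trapezoidal AUC and fitted in the loss-of-signal direction against DMSO baseline.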

Test [11] in a line: CCTE_Shafer_MEA_dev_interburst_interval_mean: CCTE's Neural Network Formation Assay for Mean Interburst Interval, Shafer Lab (AID 2284046).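 Note: curve fitted for decrease in interburst interval relative to DMSO.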 An outline of the steps: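 Primary rat cortical neurons on PEI-coated 48-well MEA plates (laminin added with cells at plating) (16 electrodes/well), exposed from plating day 0 with renewal at DIV 5 and 9. Mean inter-burst interval averaged over bursting electrodes, AUC across days 5, 7, 9, 12; DMSO baseline.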

Test [12] in a line: CCTE_Shafer_MEA_dev_inter_network_spike_interval_mean: CCTE's Neural Network Formation Assay for Mean Inter-network Spike Interval, Shafer Lab (AID 2284047). An outline of the steps: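 Mean time between consecutive network-spike peaks, recorded extracellularly (adaptive spike detection) on DIV 5, 7, 9 and 12, summarized as trapezoidal AUC. Rat cortical cultures on MEAs dosed continuously days 0–12, re-dosed at feeds; loss-of-signal fit relative to DMSO.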

Test [13] is described as follows: CCTE_Shafer_MEA_dev_network_spike_number: CCTE's Neural Network Formation Assay for Number of Network Spikes, Shafer Lab (AID 2284048).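 Note: synchronized bursts across electrodes counted on days 5 7 9 12 and integrated as AUC.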 The gist of the method: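 Extracellular recordings from 16-electrode wells track network formation in rat cortical cultures under continuous treatment from plating. The endpoint is network spike number, expressed as AUC across DIV 5–12 relative to DMSO vehicle.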

A short description of test [14]: CCTE_Shafer_MEA_dev_network_spike_duration_std: CCTE's Neural Network Formation Assay for Standard Deviation of Network Spike Duration, Shafer Lab (AID 2284052).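 Note: hits are decreases in network spike duration SD versus DMSO vehicle.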 The gist of the method:
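Network spike duration variability was collapsed across recordings on days 5, 7, 9 and 12 by trapezoidal area-under-curve and fitted downward against DMSO. Cultures were rat cortical neurons on PEI-coated MEA plates, dosed continuously from plating, refed with compound DIV 5/9.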

Test [15] is described as follows: CCTE_Deisenroth_AIME_384WELL_CTox_Inactive: Cytotoxicity Assessment (CTOX) in CCTE's 384-well Estrogen Receptor Transactivation Assay without AIME metabolic competence (metabolism negative), Deisenroth Lab (AID 2284039; active = hit-call score of the fitted dose curve at least 0.9, where 1 is the maximum;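 note: cell viability via live-cell protease substrate cleaved to fluorescent probe; cells exposed 24 h to medium preincubated 2 h with alginate-water beads without S9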). The gist of the method:
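Fluorescent protease-substrate viability readout after 24 h exposure of VM7Luc4E2 cells to conditioned medium. Chemicals (0.002–200 uM) first sat 2 h over alginate-water beads, no S9. Data fitted bidirectionally, loss of signal meaning viability loss.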

Test [16] has as its system DIO2 (gene 1734). As to the kind of experiment: CCTE_GLTED_hDIO2: CCTE's human Deiodinase 2 (DIO2) Inhibition Assay, Great Lakes Toxicology and Ecology Division (GLTED) Lab (AID 2284050; active = hit-call score of the fitted dose curve at least 0.9, where 1 is the maximum). The gist of the method: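 Inhibition is judged by reduced iodide release: uninhibited human DIO2 frees iodide from substrate over 3 h, measured afterward by Sandell-Kolthoff colorimetry. Iodinated chemicals or nitrite, iron and thiocyanate may interfere.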

A short description of test [17]: CCTE_Deisenroth_AIME_384WELL_CTox_Active: Cytotoxicity Assessment (CTOX) in CCTE's 384-well Estrogen Receptor Transactivation Assay with AIME metabolic competence (metabolism positive), Deisenroth Lab (AID 2284037; active = hit-call score of the fitted dose curve at least 0.9, where 1 is the maximum;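 note: chemicals first conditioned 2 h by alginate-bound induced rat liver S9 before cells; activity means signal loss indicating cell death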). The gist of the method:
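VM7Luc4E2 breast cells received medium pre-incubated 2 h with chemical over alginate microspheres holding induced male Sprague Dawley rat liver S9; viability read 24 h later by protease-substrate fluorescence. Loss of signal, bidirectional fit, 0.002–200 uM.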

Several values for one entry are separate records, joined by “and”; a condition that tells them apart may be missing. Identical values can stand only once. Inconclusive results are not listed. Activity calls are given as the source filed them. Rule for the calls, unless noted: active = hit-call score of the fitted dose curve at least 0.9, where 1 is the maximum; inactive = score below 0.9.

For `CN1COCN(Cc2cnc(Cl)s2)C1=N[N+](=O)[O-]`, the compound was classed as inactive in [1], in [2], in test [3], in test [4], in test [5] and in test [6]. In addition, the compound was called inactive in test [7], in test [8], in test [9], in test [10], in test [11] and in test [12]. The result in test [13] and in test [14] was inactive.

Broadly, the AC50 is the midpoint of the concentration-response curve, whichever way the signal moves. Consider `Nc1c(Cl)cc([N+](=O)[O-])cc1Cl`, for which the AC50 in [1] was 37 µM (active); in [2], 20 µM (active); in test [3] it was 26 µM (active); in test [6], 32.8 µM (active). Moreover, the call in test [4] and in [5] was inactive.

For `COc1cc(OC)nc(Sc2cccc(Cl)c2C(=O)O)n1`, the result in [1], in [2], in [3], in test [4], in test [5] and in test [6] was inactive.

With `CCOC(=O)CC(SP(=O)(OC)OC)C(=O)OCC` (configuration not stated), the result in [1], in [2], in test [3], in [4], in test [5] and in test [6] was inactive. Besides, the outcome in test [7], in test [9], in test [10], in test [11], in test [12] and in test [13] was inactive. The outcome in test [14] was inactive.

For the compound `CCOP(=S)(OCC)SCCSCC`, the compound was called inactive in test [1], in [3], in [4], in test [6], in [7] and in test [15]. Besides, the result in [8], in [9], in test [10], in [11], in test [12] and in test [13] was inactive. Besides, the compound was called inactive in test [14]. Also, the AC50 in [2] is 2.98 µM (active); in [5], 8.93 µM (active).

As to `FC(F)C(F)(F)OCC(Cn1cncn1)c1ccc(Cl)cc1Cl` (configuration not stated), the compound was called inactive in test [1], in [2], in [3], in test [4] and in test [6]. Moreover, in [5], the AC50 was 23.8 µM (active).

As to `CC(C)=CC1C(C(=O)OCN2C(=O)C3=C(CCCC3)C2=O)C1(C)C` (configuration not stated), the compound was classed as inactive in [1], in test [2], in [3], in test [4], in test [7] and in test [8]. Moreover, the compound was classed as inactive in [9], in test [10], in [11], in test [12], in test [13] and in [14]. Further, the AC50 in test [5] is 28.6 µM (active); in test [6], 25.1 µM (active); in [16], 70 µM (active).

In the case of `CN(C)[C@@H]1C(=O)C(C(N)=O)=C(O)[C@@]2(O)C(=O)C3=C(O)c4c(O)cccc4[C@@](C)(O)[C@H]3[C@H](O)[C@@H]12`, the compound was called inactive in test [1], in test [2], in test [3], in [4], in test [5] and in test [6]. The compound was called inactive in test [17], in test [15], in [9], in [10], in [11] and in [12]. The call in test [13] and in test [14] was inactive. The AC50 in [7] was 50 µM (active); in test [8], 50 µM (active); in test [16] it was 100 µM (active) and 61.6 µM (active).
